High-throughput results as filed in PubChem BioAssay.
SRC1 inh: SRC1 coactivator transcriptional activity inhibitors, primary screen, cell-based, luminescence. Nuclear receptor coactivator 1 (Homo sapiens), Q15788. HEK293 GAL4-SRC1 luciferase reporter. inhibition, % at 3.6 µM. 360,000 compounds, 0.12% hits;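 active = inhibition above the campaign mean plus 3 SD, with each screening campaign given its own cutoff, cut at about 60% in these data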;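 note: 0% = DMSO treated cells and 100% = gossypol at 36 µM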
LRH-1 inv ag: LRH-1 (NR5A2) inverse agonists, primary screen, cell-based, luminescence, HEK293T, StAR-luciferase reporter | inhibition, % at 3.6 µM | LRH-1 transfected, 24 h | AID 602396, 2012 | 360,000 compounds, 0.13% hits;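 active = inhibition above the mean inhibition of all tested compounds plus 3 SD, cut at about 73% in these data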;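 note: 0% = DMSO wells and 100% = reporter-only cells lacking LRH-1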
NR2F2 inh: NR2F2 transcriptional activity inhibitors, primary screen, cell-based, luciferase reporter, HEK293T, luminescence | COUP transcription factor 2 (Homo sapiens), P24468 | HEK293T NGFI-A luciferase reporter | inhibition, % at 8.6 µM | 370,000 compounds, 0.7% hits | AID 686940, 2013;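 active = inhibition above a per-plate cutoff, mean inhibition of test wells between control levels plus 3 SD, cut at about 38% in these data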;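 note: cells cotransfected with COUP-TFII expression vector driving the NGFI-A reporter; 0% = median of COUP-TF2 test wells and 100% = reporter-only cells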
SRC2 inh: inhibition of GAL4-SRC2 driven luciferase reporter, primary screen, SRC2 inhibitor project, cell-based, luminescence | Nuclear receptor coactivator 2 (Homo sapiens), Q15596 | HEK293 GAL4-SRC2 luciferase reporter | inhibition, % at 9 µM | 370,000 compounds, 0.17% hits | AID 651957, 2012;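 active = inhibition above the mean inhibition of all tested compounds plus 3 SD, set per campaign, cut at about 52% in these data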;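 note: 0% = DMSO treated cells and 100% = cells given Gossypol at 36 µM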
NCOA3 inh: SRC3 coactivator transcriptional activity inhibitors, primary screen, cell-based, luminescence | inhibition, % at 3.6 µM | Nuclear receptor coactivator 3 (Homo sapiens), Q9Y6Q9 | 360,000 compounds, 0.17% hits | HEK293 GAL4-SRC3 luciferase reporter | AID 588352, 2011;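 active = inhibition above a per-campaign cutoff, the mean of all compounds plus 3 SD, cut at about 60% in these data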;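 note: 0% = DMSO-treated cells and 100% = gossypol-treated cells at 36 µM; higher means less SRC3-driven luciferase light from the GAL4 reporter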
An asterisk follows results filed as active; / = no result given. A selection: hits, their analogues and other compounds. The true share with any hit is near 0.81%.

SMILES	SRC1 inh	LRH-1 inv ag	NR2F2 inh	SRC2 inh	NCOA3 inh
COC(=O)c1cc2c(n1S(=O)(=O)c1ccc(C)cc1)C(=O)C(=O)c1[nH]cc(C(=O)OCc3ccccc3)c1-2	87*	-2	/	/	88*
CC(=NNC(=S)Nc1ccccc1)c1ccccn1	54	81*	16	3	51
Cc1ccc(C(=O)OCC(=O)c2cc(C)n(CC3CCCO3)c2C)cc1 (stereo not drawn)	-17	-26	13	-60	-16
O=S(Cc1ccc(Br)cc1)Cc1nnc(SCc2c(F)cccc2Cl)n1-c1ccccc1 (stereo not drawn)	17	31	31	17	26
N#Cc1cc2c(nc1SCc1ccc(Cl)nc1)CCCCC2	-13	-12	-10	-2	7
CC1C(=O)N(Cc2cccc(F)c2)c2ccccc2N1C(=O)c1ccccc1 (stereo not drawn)	-11	-9	-16	-8	-1
C=CCN=C1NN=C(c2cc(C)n(CC=C)c2C)CS1	71*	42	77*	58*	70*
O=C1C=CC2(O[C@H](c3ccccc3)[C@@H](c3ccccc3)O2)[C@H](Sc2ccccc2O)C1	-131	31	87*	37	-79
Nc1cc2ccncc2c2ccccc12	67*	66	36	40	60
O=C(NCc1cccnc1)/C(=C\c1ccc(-c2ccc(Cl)c(Cl)c2)o1)S(=O)(=O)c1ccccc1	44	35	17	61*	85*
Cc1ccc2c(C)nc(Nc3nc(CSc4nc5ccccc5[nH]4)cc(=O)[nH]3)nc2c1	52	8	0	-32	65*
COc1ccc(OC)c(CCNC(=O)C(C)n2nc(C)c3c(C)n(-c4ccccc4)nc3c2=O)c1 (stereo not drawn)	-6	9	-15	29	3
C=CCNc1nc2c(c(=O)n(C)c(=O)n2C)n1CCCCCC	13	46	61*	4	27
Cc1noc(C)c1C(=O)N1CCC1(C)C(=O)NS(=O)(=O)Cc1cccc(Cl)c1 (stereo not drawn)	-9	-6	-11	-18	-17
CC(=O)N(Cc1ccc(F)cc1)C1=C(NCc2ccccc2)C(=O)c2ccccc2C1=O	24	40	/	/	63*
CCc1cc(OCCN(C)C)ccc1Cl	10	6	2	7	0
CC(C)[C@@H]1CC[C@@H](C)C[C@H]1OC(=O)C[n+]1cc(-c2ccc(Cl)cc2)n2c1CCCCC2	11	23	24	9	37
CCCc1cc(=O)n2[nH]c(C)cc2n1	-7	17	-20	-13	0
CCOc1ccc(Nc2ncnc3ccc([N+](=O)[O-])cc23)cc1	69*	37	29	45	55
CC(C)(C)c1ccc(C(=O)N2CCC2(C)C(=O)Nc2cnc3ccccc3c2)cc1 (stereo not drawn)	3	-9	21	1	10
CCOC(=O)[C@@]12CCCC=C1N(CCc1ccc(Cl)cc1)C(=O)[C@H]2CC(=O)N1CCCCC1	/	/	30	-4	/
CSc1nc2nccc(-c3ccc(Oc4ccccc4)cc3)n2n1	-12	0	-1	9	-2
O=C(Nc1ccccc1Oc1ccccc1)c1cc([N+](=O)[O-])ccc1Cl	38	26	-1	55*	57
O=C1c2[nH]c3ccccc3c2CC1N1C(=O)c2ccccc2C1=O (stereo not drawn)	-2	-4	-8	-33	4
CCC(=O)Nc1ccc(NC(=O)c2oc3ccccc3c2C)cc1	24	20	4	58*	11
SMILES	SRC1 inh	LRH-1 inv ag	NR2F2 inh	SRC2 inh	NCOA3 inh
CC(C)(C)c1ccc(OCCC(=O)OCC(=O)NC2CCS(=O)(=O)C2)cc1 (stereo not drawn)	0	10	-9	-32	14
O=C(Nc1ccc2cn[nH]c2c1)c1c(Cl)cccc1Cl	-1	7	-7	21	6
COc1ccc(C2(c3ccc(OC)cc3)NC(=O)NC2=O)cc1	-6	-16	1	-3	1
O=C(CSc1nc(-c2cccs2)cc(C(F)(F)F)n1)Nc1cc(OCC(F)(F)C(F)F)cc([N+](=O)[O-])c1	76*	-32	-2	-7	13
Cc1cc(C)nc(-n2nc(C)cc2Nc2ccccc2)n1	6	75*	28	-6	-9
Cc1cc(C)nc(SCc2ccc(C(=O)N/N=C/c3cccc(O)c3O)cc2)n1	24	-6	-17	33	66*
CCn1ncc(/C=N/NC(=O)c2cc(Cl)ccc2OC)c1C	1	-18	-6	-14	8
O=C(NCCc1c[nH]c2ccccc12)c1ccc([N+](=O)[O-])o1	22	55	28	52*	2
Cc1[nH]c2ccccc2c1C(=O)C(C)OC(=O)c1ccccc1NCCO (stereo not drawn)	-7	-12	-5	5	2
CC(=O)c1c(C)[nH]c(C(=O)COC(=O)CN(C)S(=O)(=O)c2ccc(Cl)cc2)c1C	0	7	-8	-29	14
COc1cc(/C=N/NC(=O)c2ccncc2)ccc1OC(C)=O	12	-2	5	11	5
COC(=O)c1sc2nc(C)cc(C)c2c1N	-4	-22	-7	-37	-13
COc1ccc(S(=O)(=O)N2CCOCC2)cc1NC(=O)CCNC(=O)c1ccc([N+](=O)[O-])cc1	55	82*	-33	48	45
CN1CCN(C(=O)c2ccc3c(c2)N(C)C(=O)/C(=C/c2cccc(Cl)c2)S3)CC1	0	16	3	22	-13
CCCCCCC(=O)N(O)C1CC(=O)N(Cc2ccccc2)C1=O (stereo not drawn)	2	12	29	9	8
Cn1c(/C(C#N)=C/c2ccc(-c3ccc(S(N)(=O)=O)cc3)o2)nc2ccccc21	38	-15	-17	-16	68*
CCc1ccc(-c2nc(CS(=O)CC(=O)NCc3ccccc3)c(C)o2)cc1 (stereo not drawn)	10	24	36	55*	-7
Cc1cc(C)cc(C(=O)OCCN(C)C2CN(Cc3cn(Cc4ccc([N+](=O)[O-])cc4)nn3)S(=O)(=O)C2)c1 (stereo not drawn)	/	/	3	-4	/
C(=N\Nc1nc2ccccc2[nH]1)/c1cccc2cccnc12	-11	64	-40	2	62*
N#Cc1c(N)n(C2OC(CO)C(O)C2O)c2ncnc(N)c12 (stereo not drawn)	83*	95*	17	55*	85*
Cc1nc2c(o1)C(=O)c1ccccc1C2=Nc1ccccc1	37	22	-5	-16	77*
O=C(Nc1cccc(S(=O)(=O)Nc2ccc(Cl)cc2)c1)c1ccc(Cl)nc1	-9	58	82*	24	22
Cc1cc(Br)ccc1NC(=O)CNC(=O)Cc1ccc(S(=O)(=O)N2CCOCC2)s1	-15	4	11	-33	13
NS(=O)(=O)c1ccc(Sc2nc3ccccc3s2)c([N+](=O)[O-])c1	24	56	17	39	62*
Cc1ccc2[nH]c3c(c2c1)CCCC3NC(=O)CCl (stereo not drawn)	77*	89*	/	/	77*
